# Measured values from the supplement of paper PMC8728848.
# Shown is part of a subset that was picked to be rich in the strongest signals.
# B1: Siglec-F (Mus musculus), Q920G3 (protein)
# chain: MRWAWLLPLLWAGCLATDGYSLSVTGSVTVQEGLCVFVACQVQYPNSKGPVFGYWFREGANIFSGSPVATNDPQRSVLKEAQGRFYLMGKENSHNCSLDIRDAQKIDTGTYFFRLDGSVKYSFQKSMLSVLVIALTEVPNIQVTSTLVSGNSTKLLCSVPWACEQGTPPIFSWMSSALTSLGHRTTLSSELNLTPRPQDNGTNLTCQVNLPGTGVTVERTQQLSVIYAPQKMTIRVSWGDDTGTKVLQSGASLQIQEGESLSLVCMADSNPPAVLSWERPTQKPFQLSTPAELQLPRAELEDQGKYICQAQNSQGAQTASVSLSIRSLLQLLGPSCSFEGQGLHCSCSSRAWPAPSLRWRLGEGVLEGNSSNGSFTVKSSSAGQWANSSLILSMEFSSNHRLSCEAWSDNRVQRATILLVSGPKVSQAGKSETSRGTVLGAIWGAGLMALLAVCLCLIFFTVKVLRKKSALKVAATKGNHLAKNPASTINSASITSSNIALGYPIQGHLNEPGSQTQKEQPPLATVPDTQKDEPELHYASLSFQGPMPPKPQNTEAMKSVYTEIKIHKC
# Columns and labels:
# Assay in all cases: glycan array binding signal (z-score within array); higher = stronger binding
# Settings in all cases: glycan notation: IUPAC condensed, linker removed
# [1] = biological target: GalNAc(a1-3)Fuc(a1-2)Gal(b1-4)GlcNAc(b1-3)[GalNAc(a1-3)Fuc(a1-2)Gal(b1-4)GlcNAc(b1-6)]GalNAc
# In short: (§1)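 Columns mapping to the same glycan were averaged after glycan names were converted to IUPAC-condensed notation. The data come from 3228 arrays in the Consortium for Functional Glycomics database, limited to those with an available protein sequence. Binding is reported as a within-array Z-score averaged across arrays of one protein sequence and across linkers.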
# GalNAc(b1-3)GlcNAc = biological target: GalNAc(b1-3)GlcNAc
# In short: as §1
# GalNAc(b1-4)Gal(b1-4)Glc = biological target: GalNAc(b1-4)Gal(b1-4)Glc
# In short: as §1
# [2] = biological target: GlcNAc(a1-4)Gal(b1-4)GlcNAc(b1-3)Gal(b1-4)GlcNAc
# In short: as §1
# GlcNAc(b1-3)Fuc = biological target: GlcNAc(b1-3)Fuc
# In short: as §1
# [3] = biological target: GlcNAc(b1-3)Gal(b1-4)GlcNAc(b1-3)Gal(b1-4)GlcNAc(b1-2)Man(a1-3)[GlcNAc(b1-3)Gal(b1-4)GlcNAc(b1-3)Gal(b1-4)GlcNAc(b1-2)Man(a1-6)]Man(b1-4)GlcNAc(b1-4)GlcNAc
# In short: as §1
# [4] = biological target: GlcNAc(b1-3)Gal(b1-4)GlcNAc(b1-6)[Gal(b1-3)]GalNAc
# In short: as §1
# GlcNAc(b1-3)GalNAc = biological target: GlcNAc(b1-3)GalNAc
# In short: as §1
# Man(a1-3)[Man(a1-6)]Man = biological target: Man(a1-3)[Man(a1-6)]Man
# In short: as §1
# [5] = biological target: Neu5Ac(a2-3)Gal(b1-3)GalNAc(b1-4)[Neu5Ac(a2-3)]Gal(b1-4)Glc
# In short: as §1
# [6] = biological target: Neu5Ac(a2-3)Gal(b1-3)[Fuc(a1-4)]GlcNAc(b1-3)Gal(b1-4)[Fuc(a1-3)]GlcNAc
# In short: as §1
# [7] = biological target: Neu5Ac(a2-3)Gal(b1-3)[Neu5Ac(a2-3)Gal(b1-4)]GlcNAc
# In short: as §1
# [8] = biological target: Neu5Ac(a2-3)Gal(b1-3)]Neu5Ac(a2-3)Gal(b1-4)]GlcNAc
# In short: as §1
# [9] = biological target: Neu5Ac(a2-3)Gal(b1-4)GlcNAc(b1-2)Man(a1-3)[GlcNAc(b1-2)Man(b1-4)GlcNAc(b1-2)Man(a1-6)]Man(b1-4)GlcNAc(b1-4)GlcNAc
# In short: as §1
# [10] = biological target: Neu5Ac(a2-3)Gal(b1-4)GlcNAc(b1-2)Man(a1-3)[Neu5Ac(a2-3)Gal(b1-4)GlcNAc(b1-2)Man(a1-6)]Man(b1-4)GlcNAc(b1-4)GlcNAc
# In short: as §1
# [11] = biological target: Neu5Ac(a2-3)Gal(b1-4)GlcNAc(b1-2)Man(a1-3)[Neu5Ac(a2-3)Gal(b1-4)GlcNAc(b1-2)Man(a1-6)]Man(b1-4)GlcNAc(b1-4)[Fuc(a1-6)]GlcNAc
# In short: as §1
# [12] = biological target: Neu5Ac(a2-3)Gal(b1-4)GlcNAc(b1-2)[Neu5Ac(a2-3)Gal(b1-4)GlcNAc(b1-4)]Man(a1-3)[GlcNAc(b1-4)][Neu5Ac(a2-3)Gal(b1-4)GlcNAc(b1-2)[Neu5Ac(a2-3)Gal(b1-4)GlcNAc(b1-6)]Man(a1-6)]Man(b1-4)GlcNAc(b1-4)GlcNAc
# In short: as §1
# [13] = biological target: Neu5Ac(a2-3)Gal(b1-4)GlcNAc(b1-2)[Neu5Ac(a2-3)Gal(b1-4)GlcNAc(b1-4)]Man(a1-3)[GlcNAc(b1-4)][Neu5Ac(a2-3)Gal(b1-4)GlcNAc(b1-4)Man(a1-6)]Man(b1-4)GlcNAc(b1-4)GlcNAc
# In short: as §1
# [14] = biological target: Neu5Ac(a2-3)Gal(b1-4)GlcNAc(b1-2)[Neu5Ac(a2-3)Gal(b1-4)GlcNAc(b1-6)]Man(a1-6)[Neu5Ac(a2-3)Gal(b1-4)GlcNAc(b1-2)Man(a1-3)][GlcNAc(b1-4)]Man(b1-4)GlcNAc(b1-4)GlcNAc
# In short: as §1
# [15] = biological target: Neu5Ac(a2-3)Gal(b1-4)GlcNAc(b1-6)[Neu5Ac(a2-3)Gal(b1-3)]GalNAc
# In short: as §1
# [16] = biological target: Neu5Ac(a2-3)Gal(b1-4)[Fuc(a1-3)]GlcNAc(b1-3)Gal
# In short: as §1
# [17] = biological target: Neu5Ac(a2-3)Gal(b1-4)[Fuc(a1-3)]GlcNAc(b1-3)Gal(b1-4)[Fuc(a1-3)]GlcNAc(b1-3)Gal(b1-4)[Fuc(a1-3)]GlcNAc
# In short: as §1
# [18] = biological target: Neu5Ac(a2-3)Gal6S(b1-4)GlcNAc
# In short: as §1
# [19] = biological target: Neu5Ac(a2-3)Gal6S(b1-4)[Fuc(a1-3)]GlcNAc
# In short: as §1
# [20] = biological target: Neu5Ac(a2-6)Gal(b1-4)GlcNAc(b1-2)[Neu5Ac(a2-6)Gal(b1-4)GlcNAc(b1-4)]Man(a1-3)[GlcNAc(b1-4)][Neu5Ac(a2-6)Gal(b1-4)GlcNAc(b1-4)Man(a1-6)]Man(b1-4)GlcNAc(b1-4)GlcNAc
# In short: as §1
# Neu5Ac(a2-6)GalNAc = biological target: Neu5Ac(a2-6)GalNAc
# In short: as §1
# Neu5Gc(a2-3)Gal(b1-4)Glc = biological target: Neu5Gc(a2-3)Gal(b1-4)Glc
# In short: as §1
# [21] = biological target: Neu5Gc(a2-3)Gal(b1-4)GlcNAc
# In short: as §1
binder,measurement,setting,value
B1,glycan array binding signal (z-score),[1],-0.088
same,glycan array binding signal (z-score),GalNAc(b1-3)GlcNAc,-0.154
same,glycan array binding signal (z-score),GalNAc(b1-4)Gal(b1-4)Glc,-0.099
same,glycan array binding signal (z-score),[2],-0.146
same,glycan array binding signal (z-score),GlcNAc(b1-3)Fuc,-0.135
same,glycan array binding signal (z-score),[3],-0.064
same,glycan array binding signal (z-score),[4],-0.15
same,glycan array binding signal (z-score),GlcNAc(b1-3)GalNAc,-0.12
same,glycan array binding signal (z-score),Man(a1-3)[Man(a1-6)]Man,-0.113
same,glycan array binding signal (z-score),[5],3.76
same,glycan array binding signal (z-score),[6],-0.066
same,glycan array binding signal (z-score),[7],2.46
same,glycan array binding signal (z-score),[8],3.65
same,glycan array binding signal (z-score),[9],2.11
same,glycan array binding signal (z-score),[10],1.94
same,glycan array binding signal (z-score),[11],2.76
same,glycan array binding signal (z-score),[12],8.27
same,glycan array binding signal (z-score),[13],5.53
same,glycan array binding signal (z-score),[14],5.76
same,glycan array binding signal (z-score),[15],0.072
same,glycan array binding signal (z-score),[16],-0.088
same,glycan array binding signal (z-score),[17],-0.109
same,glycan array binding signal (z-score),[18],13.2
same,glycan array binding signal (z-score),[19],12.9
same,glycan array binding signal (z-score),[20],-0.097
same,glycan array binding signal (z-score),Neu5Ac(a2-6)GalNAc,-0.113
same,glycan array binding signal (z-score),Neu5Gc(a2-3)Gal(b1-4)Glc,-0.118
same,glycan array binding signal (z-score),[21],-0.126
